For this test, the target named is Protein RecA (Mycobacterium tuberculosis (strain ATCC 25618 / H37Rv)) (UniProt P9WHJ3). Put plainly: Mycobacterium tuberculosis RecA intein splicing inhibitors, confirmatory dry powder dose response (AID 493229). The settings on record: biochemical plate reader; series mostly up to 35 µM.

Measured potencies and affinities stand elsewhere. Records with an inconclusive call do not appear. Active and inactive are the calls of the source. No rule for the calls is given here.

Protein RecA (Mycobacterium tuberculosis (strain ATCC 25618 / H37Rv)), sequence (P9WHJ3 whole entry, looked up): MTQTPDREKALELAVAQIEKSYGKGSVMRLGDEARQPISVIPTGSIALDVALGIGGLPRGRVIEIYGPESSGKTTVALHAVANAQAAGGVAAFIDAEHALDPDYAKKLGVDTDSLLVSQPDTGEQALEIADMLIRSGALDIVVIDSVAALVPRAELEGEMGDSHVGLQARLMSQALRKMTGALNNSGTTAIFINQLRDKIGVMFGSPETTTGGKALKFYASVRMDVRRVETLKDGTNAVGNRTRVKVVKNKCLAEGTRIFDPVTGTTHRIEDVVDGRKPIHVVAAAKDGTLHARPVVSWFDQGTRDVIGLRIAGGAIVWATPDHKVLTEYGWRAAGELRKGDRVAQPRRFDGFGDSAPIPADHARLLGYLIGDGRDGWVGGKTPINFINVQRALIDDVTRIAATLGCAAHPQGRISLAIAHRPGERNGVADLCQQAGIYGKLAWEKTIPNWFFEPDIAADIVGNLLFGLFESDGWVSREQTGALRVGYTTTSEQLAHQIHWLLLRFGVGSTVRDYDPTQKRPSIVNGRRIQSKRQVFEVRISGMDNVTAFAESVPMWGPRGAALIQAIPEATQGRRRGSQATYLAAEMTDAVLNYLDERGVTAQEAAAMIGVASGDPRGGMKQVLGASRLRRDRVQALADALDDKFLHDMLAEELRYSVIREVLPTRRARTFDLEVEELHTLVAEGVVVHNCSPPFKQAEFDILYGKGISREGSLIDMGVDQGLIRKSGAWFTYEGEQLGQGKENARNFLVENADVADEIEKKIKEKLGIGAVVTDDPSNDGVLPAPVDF

Regarding `Nc1cn(-c2ccccc2)nc1-c1ccc(F)cc1`, the result was inactive.
